Measured values as given in PubChem BioAssay (NCATS).
Calls of active or inactive are those of the source. The call rests on the fitted dose curve.

Key:
Assay in all cases: Confirmatory Screen for Target Class Profiling of Small Molecule Inhibitors of Methyltransferases (AID 1745852); on activity change, negative = inhibition: on the % scale 0 is the no-effect control and ±100 the full control effect
[1] = target: Catechol O-methyltransferase (Homo sapiens) (UniProt P21964); conditions: MTase-Glo luminescence, SAH detection, recombinant enzyme; measured here: COMT max response; stronger effect = lower value
[2] = target: Guanidinoacetate N-methyltransferase (Homo sapiens) (UniProt Q14353); conditions: MTase-Glo luminescence, SAH detection, recombinant enzyme; activity change, negative = inhibition: at 57.3 µM (top of the series) unless noted; series mostly up to 57.3 µM
[3] = target: Nicotinamide N-methyltransferase (Homo sapiens) (UniProt P40261); conditions: MTase-Glo luminescence, SAH detection, recombinant enzyme; measured here: NNMT max response; stronger effect = lower value
[4] = target: Phenylethanolamine N-methyltransferase (Homo sapiens) (UniProt P11086); conditions: MTase-Glo luminescence, SAH detection, recombinant enzyme; measured here: PNMT max response; stronger effect = lower value
Potency means the concentration at half of the fitted maximal effect.

Sequence of Phenylethanolamine N-methyltransferase (Homo sapiens) (P11086 whole entry, looked up): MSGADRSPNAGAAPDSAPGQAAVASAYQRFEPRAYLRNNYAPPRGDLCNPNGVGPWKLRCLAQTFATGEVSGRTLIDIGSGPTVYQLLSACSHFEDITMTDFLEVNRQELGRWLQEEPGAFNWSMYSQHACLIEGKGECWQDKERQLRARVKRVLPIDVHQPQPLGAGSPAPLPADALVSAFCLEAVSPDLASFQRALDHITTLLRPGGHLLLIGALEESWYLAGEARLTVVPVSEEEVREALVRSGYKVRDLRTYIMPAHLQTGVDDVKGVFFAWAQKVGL
Sequence of Nicotinamide N-methyltransferase (Homo sapiens) (P40261 whole entry, looked up): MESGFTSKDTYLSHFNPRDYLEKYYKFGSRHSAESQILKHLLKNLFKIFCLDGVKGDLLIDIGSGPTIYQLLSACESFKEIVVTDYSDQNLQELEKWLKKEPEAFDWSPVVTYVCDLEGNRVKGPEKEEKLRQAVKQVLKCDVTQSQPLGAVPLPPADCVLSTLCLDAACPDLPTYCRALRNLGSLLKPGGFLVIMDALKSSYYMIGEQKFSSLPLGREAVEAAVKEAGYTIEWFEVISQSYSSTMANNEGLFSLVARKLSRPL
Sequence of Catechol O-methyltransferase (Homo sapiens) (P21964 whole entry, looked up): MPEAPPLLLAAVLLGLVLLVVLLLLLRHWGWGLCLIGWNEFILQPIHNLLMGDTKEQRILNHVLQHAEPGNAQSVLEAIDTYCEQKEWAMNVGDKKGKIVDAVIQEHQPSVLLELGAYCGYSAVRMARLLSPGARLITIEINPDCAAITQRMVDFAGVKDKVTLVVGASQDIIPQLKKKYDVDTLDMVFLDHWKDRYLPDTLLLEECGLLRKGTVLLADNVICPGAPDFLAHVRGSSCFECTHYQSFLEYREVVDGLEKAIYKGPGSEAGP

Row | SMILES | activity [1] [%] | activity change, negative = inhibition [2] | activity [3] [%] | activity [4] [%] | Potency [2]
1 | CNc1cc(C2CC(NC(=O)COc3ccc(Cl)cc3C)C2)nc(N)n1 (centres undefined) | 7.09 | 2.13% | -5.16 | 6.12 | –
2 | O=C(CCc1nnc2n(CCc3ccccc3)c(=O)c3ccccc3n12)N1CCN(c2ccccc2)CC1 | 0 | 0% | -41 | 0.144 | –
3 | CCN1CCN(c2nc3c(S(=O)(=O)c4ccc(Br)cc4)nnn3c3ccccc23)CC1 | 1.75 | 2.08% | -1.61 | -3.25 | –
4 | Cc1cc(NS(=O)(=O)c2ccc3[nH]c(=O)[nH]c3c2)ccc1Br | 1.24 | 0.289% | -14.5 | -63.7 | –
5 | Cc1noc(C)c1-c1cnc(Nc2ccncc2)c2c1CCO2 | 0.912 | 1.39% [at 85.7 µM] | -6.04 | 2.25 | –
6 | COc1ccc(N2CCN(C(=O)c3cc(NC(C)=O)cc4nc(C)ccc34)CC2)cc1 | 1.89 | 4.56% | 4.7 | 7.32 | –
7 | N#Cc1cnc(N2CC3CCC(C2)N3CC(F)(F)F)s1 | -0.326 | -4.72% [at 85.7 µM] | -7.9 | -0.128 | –
8 | O=C(CCc1ccccc1)N1CCNc2cnc(Nc3cccnc3)nc2C1 | -28.2 | -16.6% [at 85.7 µM] | -21.6 | -41.2 | –
9 | COC(=O)c1nc(NC(=O)Cn2nc3c(cc2=O)CCCC3)sc1C(C)C | -1.05 | 0.9% | -8.15 | 2.23 | –
10 | c1ccc(CN2CCc3c(sc4ncnc(N5CCOCC5)c34)C2)cc1 | -7.7 | -10.8% | -44.8 | -7.28 | –
11 | CC1CCCC(NC(=O)C2(C)Cn3c(cc4occc43)C(=O)N2Cc2ccco2)C1C (centres undefined) | -10.3 | -6.55% | -20.3 | -11.1 | –
12 | CC1=C[C@@H](CN(CC2CC2)CC2CC2)[C@H](C(C)C)C[C@H]1Cc1nc2ccncc2[nH]1 | 3.81 | 4.35% [at 85.7 µM] | -1.17 | 3.65 | –
13 | O=C(NCc1cccc(Cl)c1)c1cnc2c(c1)N(C(=O)Cc1ccc(O)cc1)CCC2 | -2.5 | -3.31% [at 85.7 µM] | -5.79 | -1 | –
14 | CC1CCN(CCCNC(=O)CCc2nnc3n(Cc4ccc(Cl)cc4)c(=O)c4ccccc4n23)CC1 | -7.96 | -1.55% | -19 | -5.13 | –
15 | O=C(c1ccc(C(F)(F)F)cc1)N1CCCC(C(=O)N2CCC(c3nc4ccncc4[nH]3)CC2)C1 (centres undefined) | 9.15 | 6.72% | -28.9 | 9.23 | –
16 | CCCC1c2cccn2CCN1C(=O)Nc1ccc(OC)cc1 (centres undefined) | -6.82 | -3.73% | -13.3 | -7.43 | –
17 | CCN(CC)CCNC(=O)CCc1nnc2n(Cc3ccc(Cl)cc3)c(=O)c3ccccc3n12 | 2.48 | 0% | -12.4 | 0 | –
18 | COC(=O)c1ccc(C)c2c1C1C=CCC1[C@@H](c1ccc(C(=O)O)cc1)N2 (some centres undefined) | -11.4 | -1.6% | -8.29 | -3.22 | –
19 | CCOCCCN1C(=O)c2cc3c(OC)ccc(OC)c3n2CC1(C)C(=O)NC1CCCCC1 (centres undefined) | -8.08 | -4.76% | -17.7 | -10.4 | –
20 | COc1ccccc1N1CCN(S(=O)(=O)c2cccc3c2C(=O)c2ccccc2C3=O)CC1 | -3.23 | 2.86% | -1.31 | -8.85 | –
21 | Cc1cc(-c2nc3ccncc3[nH]2)c(C)[nH]1 | -4.56 | 3.2% [at 114 µM] | -25.8 | -11.2 | –
22 | O=[S+]1([O-])NC2(CCCN(Cc3c(F)cccc3Cl)C2)COc2ccccc21 (centres undefined) | -6.32 | 2.18% | -5.33 | -3.56 | –
23 | CCC1Oc2ccc(NS(=O)(=O)c3ccc(Cl)cc3)cc2CN(Cc2ccc(F)cc2)C1=O (centres undefined) | -6.43 | -14.3% | -24.1 | -6.42 | –
24 | COc1ccc(CCNC(=O)c2ccc3c(=O)nc4c(-c5cccc(F)c5)n[nH]n4c3c2)cc1OC | -16 | – | -27.1 | -14.6 | 10.8 µM (active)
25 | COc1ccc(OC)c2c1cc1n2CC(C)(C(=O)NC2CCCCCC2)N(Cc2ccccn2)C1=O (centres undefined) | 3.33 | – | -20.5 | -2.24 | inactive
26 | O=C(NCc1ccc2c(c1)OCO2)c1sc(=S)n2c1[nH]c(=O)c1ccccc12 | -46.4 | – | -20.7 | -48.8 | 27.1 µM (active)

Row | SMILES | activity [1] [%] | activity change, negative = inhibition [2] | activity [3] [%] | activity [4] [%] | Potency [2]
27 | COc1ccc(CCN2C(=O)c3cc4occc4n3CC2(C)C(=O)NC2CCCCCC2)cc1OC (centres undefined) | -3.67 | -1.83% | -64.2 | -5.31 | –
28 | CC(=O)Nc1cccc(-c2cc3c(cn2)CN(Cc2ccccc2)CCN3)c1 | -2.16 | 0.249% [at 85.7 µM] | -13 | -14.8 | –
29 | O=C(Cn1c(=O)oc2cc(S(=O)(=O)N3CCCC3)ccc21)Nc1cccc(Cl)c1 | -1.16 | 0% | 4.81 | -49.8 | –
30 | CCCN1CCn2c3c(c4cc(OC)ccc42)CCN=C31 | -5.03 | -1.32% | -6.4 | -5.52 | –
31 | O=C(Cc1ccsc1)Nc1ccc2c(N3CCCC3)ncnc2c1 | 0.696 | 4.54% | 3.05 | -6.83 | –
32 | COc1cccc(CN2CCCC3(CCN(c4cc(C)nc(N)n4)C3)C2)c1OC (centres undefined) | -4.01 | -7.75% | -4.87 | -3.6 | –
33 | COc1cccc(-c2cccc(C(=O)N3C[C@H](CO)C[C@H](CN(C)C)C3)c2)c1 | 7.14 | 2.08% | 0.542 | 4.94 | –
34 | CC1CCCCC1NC(=O)C1(C)Cn2c(cc3sccc32)C(=O)N1Cc1ccc(Cl)cc1 (centres undefined) | -7.44 | -6.06% | -8.12 | -8.77 | –
35 | COc1ccc(-c2nnn3c2nc(NCCc2ccc(OC)c(OC)c2)c2ccccc23)cc1 | -10.5 | -2.81% | -12.4 | -9.28 | –
36 | CC1CCN(CCCNC(=O)C2CCc3sc(C(=O)N4CCCC4)cc3C2)CC1 (centres undefined) | 4.14 | 6.27% | -0.224 | 4.65 | –
37 | Cn1cc(CN2CCCC(COc3ccccc3C(=O)N3CCCCC3)C2)c2ccccc21 (centres undefined) | 6.44 | 7.22% | 4.53 | 3.6 | –
38 | CC(C)Cn1c(=O)c2ccccc2n2c(CCC(=O)N3CCC(Cc4ccccc4)CC3)nnc12 | -2.5 | 0.755% | -56.6 | -9.36 | –
39 | O=C(NCc1ccc2c(c1)OCO2)c1sc(=S)n2c1[nH]c(=O)c1cc(Cl)ccc12 | -44.1 | – | -69.1 | -48.4 | 30.4 µM (active)
40 | CC(C)c1nccn1CCCNC(=O)c1ccc(N2CCCC(CO)C2)nc1 (centres undefined) | 2.58 | 1.26% | 6.68 | 5.49 | –
41 | COc1ccc(-c2[nH]ncc2CN2CC[C@H]3CC[C@@H](C2)N3)cc1 | 11.4 | 7.93% | 10.4 | 7.25 | –
42 | CCCC1c2cccn2CCN1C(=O)NC1(CC(=O)OCC)CCCCC1 (centres undefined) | -3.29 | -0.613% | -5.96 | -9.82 | –
43 | COc1cccc(CNC(=O)c2sc(=S)n3c2[nH]c(=O)c2cc4c(cc23)OCO4)c1 | -25.7 | – | -43.7 | -28 | 42.9 µM (active)
44 | O=C(NCc1ccc(Cl)cc1)c1ccc2c(=O)nc3c(-c4ccccc4F)n[nH]n3c2c1 | -4.08 | -1.1% | -14.9 | -19.4 | –
45 | CCc1ccc(NS(=O)(=O)c2ccc3c(c2)n(C)c(=O)n3C)cc1 | 4.08 | 0% | -40.6 | -1.22 | –
46 | CCOC(=O)c1ccc(NC(=O)Cn2c(=O)oc3cc(S(=O)(=O)N4CCCC4)ccc32)cc1 | -7.51 | -4.51% | -9.52 | -37.8 | –
47 | CCCc1sc(NC(=O)C[C@H]2NC(=O)c3ccccc3NC2=O)nc1C(=O)OC | 4.16 | 2.83% | -4.71 | 3.73 | –
48 | Cc1cccc(N2CCN(C(=O)CCc3nnc4n(CC(C)C)c(=O)c5ccccc5n34)CC2)c1C | 4.82 | 2.51% | -69.8 | 4.08 | –
49 | CC(C)OCCCn1c(=O)c2ccccc2n2c(CCC(=O)N3CCN(c4cccc(Cl)c4)CC3)nnc12 | 0.543 | 0% | -39.1 | -4.41 | –
50 | CC1(C(=O)NC2CCCCCC2)Cn2c(c(-n3cccc3)c3ccccc32)C(=O)N1CC1CCCO1 (centres undefined) | 4.7 | 0.126% | -46.9 | 0 | –
51 | CCOc1ccccc1CN1CCC(Cc2nc(-c3cccnc3)n[nH]2)C1 (centres undefined) | 2.59 | 0.265% | -34.4 | -0.0084 | –
